Experimental data: PubChem BioAssay AID488905 (Broad Institute, 2010)
Entries with a potency or affinity are not part of this list. Inconclusive results are not listed. The source made the active and inactive calls.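 Rule for the calls: active = growth inhibition lowering dye signal, with fitted half-maximal dose at most ten times the top valid dose; inconclusive = flat curve inhibiting 30 to 70 percent, or unreliable fit; inactive = the rest, including effects in the opposite direction.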

Experiment: resistant Candida growth with fluconazole co-treatment – CaCi-8 strain, Alamar Blue, dry powder, set 3, dose response (AID 488905)

Row | Structure (SMILES) | outcome
1 | COCCC(=O)N1CCN(c2ccccn2)CC1 | inactive
2 | O=C(c1ccc(Cl)cc1)N1CCN(c2cccc(C(F)(F)F)n2)CC1 | inactive
3 | O=C(c1ccc(Cl)cc1)N1CCN(c2cnccn2)CC1 | inactive
4 | Cn1ccnc1N1CCN(C(=O)c2ccc(Cl)cc2)CC1 | inactive
5 | COc1cccnc1N1CCN(C(=O)c2ccc(Cl)cc2)CC1 | inactive
6 | Cc1cccc(N2CCN(C(=O)c3ccc(Cl)cc3)CC2)n1 | inactive
7 | O=C(c1ccccc1)N1CCN(c2ccccn2)CC1 | inactive
